# Data published in PubChem BioAssay (NCATS).
# Inconclusive results are not listed. Active and inactive are the calls of the source. Calls follow the shape of the dose curve; as a rule, active = well fitted curve in the direction sought with a large enough effect; inconclusive = small, poorly fitted or top-dose-only effect, or another doubt; inactive = no such curve, though single readings can be large; an effect the other way counts as inactive or inconclusive.
# Experiment: qHTS of pediatric cancer cell lines to identify multiple opportunities for drug repurposing: Primary screen for Rh41 cells (AID 1347108);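 also: luminescence drop marks cytotoxic hits; nearly all actives have a fitted effect of over 70% in size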
# Conditions: Rh41 rhabdomyosarcoma viability, CellTiter-Glo luminescence, 48 h; series mostly up to 46 µM; activity change, negative = cytotoxic: at the top concentration
# In short: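 CRCs from 8- or 11-point titrations (lowest final 0.59 nM NPC, 0.78 nM MIPE). Cell viability: CellTiter-Glo after 48 h incubation, 15 min room-temperature development, luminescence imaging.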
row,SMILES,"activity change, negative = cytotoxic"
1,CCC(C(=O)OCCOCCN(CC)CC)c1ccccc1 (stereo not given),-3.61% (inactive)
2,c1ccc(-c2nc[nH]c2-c2ccccc2)cc1,-1.32% (inactive)
3,CNCCc1ccccn1,24% (inactive)
4,C#C[C@]1(O)CC[C@H]2[C@@H]3CCC4=CC(=O)CC[C@@H]4[C@H]3CC[C@@]21CC,16.5% (inactive)
5,CCN[C@@H]1C[C@H](N)[C@@H](OC2OC(CN)=CCC2N)[C@H](O)[C@H]1O[C@H]1OC[C@](C)(O)[C@H](NC)[C@H]1O (stereo not given in full),8.19% [at 0.597 µM] (inactive)
6,O=[N+]([O-])c1cccc(S(=O)(=O)NCCNS(=O)(=O)c2cccc([N+](=O)[O-])c2)c1,8.31% (inactive)
7,C#C[C@]1(O)CC[C@H]2[C@@H]3CCC4=Cc5oncc5C[C@]4(C)[C@H]3CC[C@@]21C,10.8% (inactive)
8,COc1cc([C@H]2Oc3cc([C@H]4Oc5cc(O)cc(O)c5C(=O)[C@@H]4O)ccc3O[C@@H]2CO)ccc1O,-7.31% (inactive)
9,CCc1oc2ccccc2c1C(=O)c1cc(I)c(O)c(I)c1,6.07% (inactive)
10,O=C1C(=O)c2ccccc2C(O)=C1C1CCC(c2ccc(Cl)cc2)CC1 (stereo not given),16.8% (inactive)
11,COc1cc(C(=O)NCc2ccc(OCCN(C)C)cc2)cc(OC)c1OC,-5.75% (inactive)
12,CC(=O)NCCCCCC(=O)O,4.54% (inactive)
13,CCOC(=O)Nc1ccc2c(c1)N(C(=O)CCN1CCOCC1)c1ccccc1S2,0.0644% (inactive)
14,CCOC(=O)c1ccc(N)cc1,-4.05% (inactive)
15,NC(=O)c1ccccc1O,3.41% (inactive)
16,CC(=O)Nc1ccc(S(=O)(=O)Nc2ccc([N+](=O)[O-])cc2)cc1,15.8% (inactive)
17,CC(C)(Cc1c[nH]c2ccccc12)NCC(O)COc1ccccc1C#N (stereo not given),-2.78% (inactive)
18,CCCCN1C[C@H](O)[C@@H](O)[C@H](O)[C@H]1CO,2.57% (inactive)
19,CCCCCCCCCCCCSCCOCCO,24.5% (inactive)
20,C[C@H]1[C@H]2CC[C@H]3[C@@H]4CC=C5C[C@@H](N(C)C)CC[C@]5(C)[C@H]4CC[C@]23CN1C,-12.5% (inactive)
21,CCCCC(CC)CN1CN(CC(CC)CCCC)CC(C)(N)C1 (stereo not given),-8.17% (inactive)
22,CCC1Nc2cc(Cl)c(S(N)(=O)=O)cc2S(=O)(=O)N1 (stereo not given),16.1% (inactive)
23,CCc1oc2ccccc2c1C(=O)c1cc(Br)c(O)c(Br)c1,0.521% (inactive)
24,CCNC(=O)NCc1cccc(Cl)c1,11.7% (inactive)
25,O=C(CCN1CCN2CCCC2C1)N1c2ccccc2Sc2ccc(Cl)cc21 (stereo not given),1.48% [at 16.1 µM] (inactive)
26,CCN(CC)CCOC(=O)C(Cc1cccc2ccccc12)CC1CCCO1 (stereo not given),1.87% (inactive)

# Experiment: qHTS of pediatric cancer cell lines to identify multiple opportunities for drug repurposing: Confirmatory screen for NB1643 cells (AID 1347109);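 also: plate controls were DMSO for no effect and bortezomib for full effect; nearly all actives have a fitted effect of over 45% in size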
# Conditions: NB1643 neuroblastoma cell viability; series mostly up to 45.9 µM; activity change, negative = cytotoxic: at the top concentration
# In short: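 Cells (500-1,000/well) rested 5 h, then received compounds for 48 h; metabolically active cells were measured by CellTiter-Glo luminescence. Final concentrations spanned up to 46 µM (MIPE, 11-point) or 0.59 nM-46 µM (NPC, 8-point) in primary screens, 11-point in follow-ups.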
row,SMILES,"activity change, negative = cytotoxic"
1,CCCCCCCCCCC[C@@H](C[C@@H]1OC(=O)[C@H]1CCCCCC)OC(=O)[C@H](CC(C)C)NC=O,-4.44% (inactive)
2,CCN[C@@H]1C[C@H](N)[C@@H](OC2OC(CN)=CCC2N)[C@H](O)[C@H]1O[C@H]1OC[C@](C)(O)[C@H](NC)[C@H]1O (stereo not given in full),11.9% [at 0.556 µM] (inactive)
3,CCCCCCCCCCCCOCCOCCOCCOCCOCCOCCOCCOCCOCCO,-9.59% (inactive)

# Experiment: qHTS of pediatric cancer cell lines to identify multiple opportunities for drug repurposing: Confirmatory screen for DAOY cells (AID 1347114); also: nearly all actives have a fitted effect of over 65% in size; also: potency is read from the fitted curve at half-maximal effect; as to activity change, negative = cytotoxic: % is scaled to controls: 0 for no effect and ±100 for the full control effect
# Conditions: DAOY medulloblastoma cells viability, cytotoxicity qHTS; series mostly up to 45.9 µM; activity change, negative = cytotoxic: at the top concentration
# In short: (§1)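 Viability measured as metabolically active cells via CellTiter-Glo luminescence following 48 hours of compound exposure, 11-point dilutions in confirmatory testing. 500-1,000 cells/well plated 5 hours before dosing; controls were DMSO and 2.3 µM bortezomib.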
SMILES,"activity change, negative = cytotoxic",Potency
CCCCCCCCCCC[C@@H](C[C@@H]1OC(=O)[C@H]1CCCCCC)OC(=O)[C@H](CC(C)C)NC=O,-19.2% (inactive),–
CCN[C@@H]1C[C@H](N)[C@@H](OC2OC(CN)=CCC2N)[C@H](O)[C@H]1O[C@H]1OC[C@](C)(O)[C@H](NC)[C@H]1O (stereo not given in full),15.9% [at 0.556 µM] (inactive),–
CCCCCCCCCCCCOCCOCCOCCOCCOCCOCCOCCOCCOCCO,–,14.7 µM (active)

# Experiment: qHTS of pediatric cancer cell lines to identify multiple opportunities for drug repurposing: Confirmatory screen for SJ-GBM2 cells (AID 1347116); also: nearly all actives have a fitted effect of over 60% in size;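 as to activity change, negative = cytotoxic: plate controls were DMSO for no effect and bortezomib for full effect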
# Conditions: SJ-GBM2 glioblastoma cells, viability; series mostly up to 45.9 µM; activity change, negative = cytotoxic: at the top concentration
# In short: as §1
SMILES,outcome,"activity change, negative = cytotoxic"
CCCCCCCCCCC[C@@H](C[C@@H]1OC(=O)[C@H]1CCCCCC)OC(=O)[C@H](CC(C)C)NC=O,inactive,–
CCN[C@@H]1C[C@H](N)[C@@H](OC2OC(CN)=CCC2N)[C@H](O)[C@H]1O[C@H]1OC[C@](C)(O)[C@H](NC)[C@H]1O (stereo not given in full),–,5.75% [at 0.556 µM] (inactive)
CCCCCCCCCCCCOCCOCCOCCOCCOCCOCCOCCOCCOCCO,–,-2.14% (inactive)
